# Screening data: PubChem BioAssay, National Center for Advancing Translational Sciences (NCATS)
# HT1080 IDH1KD tx – HT-1080 IDH1 knockdown cell toxicity (counter line) | AID 686971 | 2% of 360,000 active | Potency, µM (titrated, usually from 46.1 µM), inactives show at the highest dose activity, negative = toxicity, actives largely listed as cytotoxic | HT-1080 IDH1 knockdown viability, ATP luminescence, 48 h;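 note: 0% = DMSO wells and -100% = cell-free medium wells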
#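 Viability of IDH1-knockdown HT-1080 fibrosarcoma cells was assessed by CellTiter-Glo after 48 h at 37 °C with titrated compound; concentration-effect curves were classified by fit quality and response size.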
# HepG2 tox-1 – HepG2 cytotoxicity, counter-screen for TGF-b inhibitors. HepG2 CAGA-GFP viability, ATP luminescence, 18 h. Potency, µM (highest dose often 46.1 µM), without a hit: at the highest dose activity change, negative = cytotoxicity, usual class: cytotoxic. 0.76% of 410,000 active. AID 588856
#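 CellTiter-Glo luminescence gave cytotoxicity after 18 hours at 37 degrees C. The cells were HepG2 CAGA-GFP in 1% FBS DMEM, stimulated with 500 pg/mL TGF-beta after compound addition. %Activity was normalised to no-cell wells (complete cell-killing) and DMSO (no toxicity), and curves were fitted and classified.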
# HT1080-NT tox – kills 2HG-producing HT-1080-NT fibrosarcoma cells; HT-1080-NT fibrosarcoma viability, CellTiter-Glo ATP luminescence, 48 h; Potency, µM (series often up to 46.1 µM), without a hit: top-dose activity, negative = less viability, actives largely listed as cytotoxic; 1.6% of 360,000 active; AID 686970;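 note: NT is the 2HG producing partner of a matched IDH1 knockdown line; 0% = DMSO-treated cells and -100% = media-only wells without cells; nearly all actives have a fitted effect of over 55% in size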
#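 Luminescent CellTiter-Glo readout after 48 hours of compound exposure at 37 degrees C defined viability of HT-1080-NT cells. Activity was normalized to DMSO wells and cell-free media wells; concentration-response curves were fitted and assigned curve classes.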
# TGFb inhibitor – inhibitors of TGF-b signaling. AID 588855. HepG2 CAGA-GFP TGF-b/SMAD3 reporter, GFP fluorescence, 18 h; TGF-beta stimulated, 500 pg/mL final. 1.2% of 410,000 active. Potency, µM (doses to about 46.1 µM), for the others: at the highest dose activity, negative = inhibition, most hits filed as inhibitors; note: % is set by controls: 0 for no effect and ±100 for the full control effect; nearly all actives have a fitted effect of over 65% in size
#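 HEPG2 CAGA-GFP reporter cells (1000/well, DMEM with 1% FBS) received compounds, then recombinant TGF-beta at 500 pg/mL final for 18 hours at 37 degrees C. Per-cell GFP summed per well was normalised to unstimulated and stimulated DMSO controls before curve fitting.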
# DT40 TDP1 CPT – DT40-hTDP1 cell growth loss with CPT; chicken DT40 Tdp1-/-;hTDP1 cells + 20 nM CPT, ATP luminescence, 48 h; Potency, µM (doses to about 46.2 µM), for the others: top-dose activity change, negative = growth inhibition, usual class: inhibitors; 12% of 420,000 active; note: % is set by controls: 0 for no effect and ±100 for the full control effect; nearly all actives have a fitted effect of over 55% in size
#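 Chicken DT40 Tdp1-/- cells complemented with human TDP1, 400 cells/well, exposed to compounds plus 20 nM camptothecin for at least 48 h at 37 C; viability read as ATP content by CellTiter-Glo luminescence.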
# TDP1 cell noCPT – qHTS for Inhibitors of human tyrosyl-DNA phosphodiesterase 1 (TDP1): qHTS in cells in absence of CPT; 15% of 420,000 active; DT40 Tdp1-/- hTDP1 cells, no CPT, ATP luminescence, 48 h; Potency, µM (doses to about 46.2 µM), without a hit: top-dose activity change, negative = growth inhibition, usual class: inhibitors; note: % is set by controls: 0 for no effect and ±100 for the full control effect; nearly all actives have a fitted effect of over 55% in size
#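 Growth kinetics read by CellTiter-Glo luminescence after ≥48 hr at 37 °C. Cells: DT40 Tdp1-/- stably carrying human TDP1, 400 per well, compound exposure in the absence of CPT (DMSO vehicle).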
# TGFb confirm – confirmation of TGF-b signaling inhibitors in HepG2 reporter cells; shares compounds with TGFb inhibitor; HepG2 CAGA-GFP TGF-b reporter, GFP fluorescence, 18 h; cells stimulated with TGF-beta, 500 pg/mL; Potency, µM (titrated, usually from 46.1 µM), for the others: at the highest dose activity, negative = inhibition, usual class: inhibitors; 63% of 1,600 active; note: % is set by controls: 0 for no effect and ±100 for the full control effect; nearly all actives have a fitted effect of over 65% in size
# HepG2 tox-2 – counter-screen for TGF-b inhibitors: cytotoxicity in HepG2 cells. 27% of 1,600 active. AID 720535. shares compounds with TGFb inhibitor. HepG2 CAGA-GFP viability, ATP luminescence, 18 h; cells stimulated with TGF-beta, 500 pg/mL. Potency, µM (titrated, usually from 46.1 µM), inactives show top-dose activity, negative = cytotoxicity, most hits filed as inhibitors; note: % is set by controls: 0 for no effect and ±100 for the full control effect; nearly all actives have a fitted effect of over 70% in size
# CCL64 TGFb inh – blocks TGF-b signaling in CCL64 reporter cells. shares compounds with TGFb inhibitor. CCL64 CAGA-GFP reporter, TGF-b stimulated, GFP fluorescence, 18 h. Potency, µM (top dose mostly 46.1 µM), for the others: at the top dose activity, negative = inhibition, actives largely listed as inhibitors. 41% of 1,600 active. AID 720536; note: nearly all actives have a fitted effect of over 65% in size
# COP TGFb inh – validation of TGF-b inhibitors in HepG2 COP promoter reporter | shares compounds with TGFb inhibitor | HepG2 COP-GFP TGF-b reporter, GFP fluorescence, 18 h; cells stimulated by added recombinant TGF-beta | Potency, µM (titrated, usually from 46.1 µM), inactives show at the highest dose activity, negative = inhibition, usual class: inhibitors | 3% of 1,600 active; note: nearly all actives have a fitted effect of over 70% in size
# * marks the source's active call; other numbers are inactive results; ? = inconclusive; . = not tested or not shown; [ ] = another dose, or the depositor's remark. Only some compounds are listed: those with a hit (about 17% of all), similar ones and a draw of the others. Calls come from the whole dose curve; as a rule, active = well fitted curve in the direction sought with a large enough effect; inconclusive = small, poorly fitted or top-dose-only effect, or another doubt; inactive = no such curve, though single readings can be large; an effect the other way counts as inactive or inconclusive. Potency is the fitted concentration of half-maximal effect.
SMILES,HT1080 IDH1KD tx,HepG2 tox-1,HT1080-NT tox,TGFb inhibitor,DT40 TDP1 CPT,TDP1 cell noCPT,TGFb confirm,HepG2 tox-2,CCL64 TGFb inh,COP TGFb inh
O=C(CSc1nnc(-c2ccc(F)cc2)c2ccccc12)Nc1ccccc1,-18.6%,-4.2%,-10.1%,12.6µM*,?,?,14.6µM*,-5.0%,-10.1%,-13.5%
CCC(C)Sc1cccc(-c2nc3cc(C)ccn3c2NCc2ccccc2)c1 (stereo unspecified),26.4µM*,-1.4%,20.9µM*,15.8µM*,23.1µM*,?,?,?,16.4µM*,50.6%
COc1ccc(C(=O)On2c(-c3ccc(Br)cc3)nc3ccccc3c2=O)cc1,?,-18.0%,?,12.6µM*,?,18.4µM*,11.6µM*,20.6µM*,20.6µM*,11.7%
Cc1c(NC(=O)c2ccc(C(=O)Nc3c(C)n(C)n(-c4ccccc4)c3=O)cc2)c(=O)n(-c2ccccc2)n1C,-2.9%,1.0%,2.0%,6.6%,?,-2.3%,.,.,.,.
Cc1nn2c(NCc3ccccn3)c3c(nc2c1-c1ccccc1)CCC3,-28.9%,-30.1%,-12.8%,11.2µM*,2.59µM*,4.61µM*,?,?,?,24.7%
CC(=O)Oc1c(C)c2c3c(c1OC(C)=O)[C@@H](C)CC[C@@H]3[C@@H](C)C[C@H]2C=C(C)C,-9.0%,-9.4%,-5.5%,-27.9%,?,?,.,.,.,.
OCCCn1c(CCCNc2nc(-c3cccc(Br)c3)cs2)nc2cc(Cl)c(N3CCCCC3)cc21,?,-8.0%,18.4µM*,10µM*,?,16.4µM*,13µM*,-23.1%,?,36.7%
Cc1ccccc1NC(=S)NC(=O)/C=C/c1ccco1,-8.8%,-7.6%,-0.9%,14.6%,-19.9%,-12.2%,.,.,.,.
Cn1c(C(=O)O)c(S(=O)(=O)c2ccc(Cl)cc2)c2ccccc21,-0.6%,12.9%,-0.4%,0.8%,-5.5%,25.0%,.,.,.,.
CC1CCC2=C1C[C@H](C(C)(C)O)CC[C@@H]2C (stereo partly specified),.,.,.,.,11.7%[9.04 µM],8.8%[9.04 µM],.,.,.,.
Cn1c(SCC(=O)Nc2cccc(F)c2)nc2c([nH]c3ccccc32)c1=O,-2.7%,0.7%,1.0%,25.3%,-3.6%,-22.6%,.,.,.,.
Oc1ccc(C[C@H]2CNC(=S)N2CC2CCCN2C[C@H](Cc2ccc(O)cc2)N2C[C@H](Cc3ccc(O)cc3)N(CC3CCCCCC3)C2=S)cc1 (stereo partly specified),?,-10.5%,?,7.94µM*,23.1µM*,18.4µM*,16.4µM*,?,3.26µM*,13.3%
COc1ccccc1-c1cc(C(F)(F)F)nc(S(=O)(=O)CCCC(=O)N2CCCCC2C)n1 (stereo unspecified),23.1µM*,-101.4%,?,10µM*,4.11µM*,4.11µM*,9.2µM*,18.4µM*,4.61µM*,?
COc1ccc(-n2ncc(C(=O)NCc3ccco3)c2C2CCN(C(=O)OC(C)(C)C)CC2)cc1,.,4.4%,.,-11.3%,?,?,.,.,.,.
CCC1Nc2ncnc(N3CCc4ccccc4C3)c2N(Cc2ccc(Br)cc2)C1=O (stereo unspecified),?,-10.7%,?,12.6µM*,?,?,18.4µM*,18.4µM*,-80.9%,27.7%
Oc1ccc(C[C@H]2CNC(=S)N2CC2CCCN2C[C@H](Cc2ccccc2)N2C[C@H](Cc3ccc(O)cc3)N(CC3CCCCC3)C2=S)cc1 (stereo partly specified),25.9µM*,-51.6%,?,5.62µM*,?,20.6µM*,14.6µM*,?,4.11µM*,30.2%
Cc1ccc(NC(=S)N(CCCN(C)C)Cc2cc3cc4c(cc3[nH]c2=O)OCO4)cc1,6.5%,0.0%,-2.3%,-1.6%,2.5%,-5.4%,.,.,.,.
O=C(CSc1nnc(COc2cccc3cccnc23)o1)N1CCc2ccccc21,1.26µM*,-37.2%,2.24µM*,?,2.06µM*,2.31µM*,?,?,-28.1%,38.7%
CCn1c(-c2ccco2)nc2ccccc21,11.5%,-1.5%,14.9%,-2.5%,-10.6%,?,.,.,.,.
O=C(Cn1ncc(Cl)c(Cl)c1=O)N1CCN(S(=O)(=O)c2ccc3ccccc3c2)CC1,3.66µM*,-53.9%,2.59µM*,3.98µM*,2.91µM*,4.61µM*,2.59µM*,2.59µM*,5.17µM*,-22.3%
CSCCC(NS(=O)(=O)c1cccc(C(F)(F)F)c1)C(=O)Nc1ccccc1N1CCCC1 (stereo unspecified),-3.5%,-26.7%,1.6%,14.1µM*,?,?,16.4µM*,-7.4%,16.4µM*,-1.2%
CCc1c(O)nc(SCC(=O)Nc2ccccc2)n(-c2ccccc2C)c1=O,-4.1%,-2.1%,1.6%,-1.6%,-0.1%,-15.6%,.,.,.,.
COc1ccc(-n2c(SCC(=O)NCC3CCCO3)nc3c(c2=O)SC(C)C3)cc1 (stereo unspecified),-19.2%,-9.9%,0.5%,9.9%,-4.2%,1.9%,.,.,.,.
Cc1cc(N2CCOCC2)nc(NCc2ccccc2)n1,0.0%,0.8%,11.7%,10µM*,20.6µM*,13µM*,14.6µM*,-23.7%,?,1.4%
N#C/C(=C\c1ccc(-c2ccc(C(=O)O)cc2)o1)c1nc2ccccc2[nH]1,?,-1.2%,-11.6%,9.2%,?,?,.,.,.,.
Clc1nc2ccccc2cc1-c1nnn(-c2ccccc2Br)n1,-0.4%,-2.6%,-0.1%,1.9%,?,?,.,.,.,.
